The full list was thinned out, with hits kept by preference.
ER stress death: ER stress cell death inhibition; CSM14.1 thapsigargin ER stress survival, ATP luminescence; relative survival (cellular ATP), % at 15 µg/mL (by protocol); 0.33% of 48,000 active; AID 1010;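 active means survival measured by cellular ATP above 50% at 15 µg/ml in the first screen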;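 further: cell death triggered by about 15 µM thapsigargin; ATP read 24 h after thapsigargin was added; plate controls were thapsigargin with DMSO for no effect and DMSO without thapsigargin for full effect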
Starred values were filed as active, the others as inactive.

SMILES	ER stress death
COC(C(=O)Nc1ccc(Br)cc1C(=O)c1ccccc1Cl)c1ccccc1 (stereo not drawn)	11
CCCCn1c(=O)c(C(=O)Nc2cccc(O)c2)c(O)c2ccccc21	4
CCOc1ccc(N2C(=O)/C(=C/c3cc(Cl)ccc3O)C(=O)NC2=S)cc1	8
COC(C(=O)Nc1ccc(Br)cc1C(=O)c1ccccc1)c1ccccc1 (stereo not drawn)	72*
COC(=O)c1[nH]cnc1C(=O)Nc1ccc(Br)cc1C(=O)c1ccccc1	1

Compound activity from PubChem BioAssay.
